Hits are enriched below; roughly 1% of the tested compounds scored in any of these assays.
Mtb hypoxia inh: inhibitors of hypoxia-regulated fluorescent reporter in Mycobacterium tuberculosis; M. tuberculosis hypoxia-regulated fluorescent reporter, fluorescence; fluorescence inhibition, % (test concentration not listed); actives 0.1% (n = 300,000); in the data active = fluorescence inhibition mostly above about 23%, no sharp cut-off; inactive = mostly below about 17%
TcdB GH inh: blocks C. difficile toxin B glycohydrolase activity; TcdB glycohydrolase enzymatic assay, plate reader; inhibition, % at 9.99 µM; actives 0.24% (n = 350,000); in the data active = inhibition above about 10%
BioA inh-1: BioA (M. tuberculosis) enzyme inhibition; purified M. tuberculosis BioA enzyme, plate reader; inhibition, % at 9.99 µM; actives 0.096% (n = 360,000); AID 602481; in the data active = inhibition above about 40%; inconclusive = no clear call, values can overlap the other calls
FadD28 binding: blocks FadD28 binding to the bisubstrate probe; fluorescence polarization; actives 0.22% (n = 360,000); inhibition, % at 12.5 µM; in the data active = inhibition above about 8.5%, passing the limit was not always enough; inconclusive = no clear call, values can overlap the other calls
PrP 5UTR inh: suppresses PrP 5' UTR mRNA reporter expression. cell-based PrP 5' UTR mRNA reporter, plate reader. inhibition, % (test concentration not listed). actives 0.35% (n = 340,000); in the data active = inhibition above about 52%
SSB-PriA inh: K. pneumoniae PriA-SSBct interaction inhibition. AlphaScreen SSBct-PriA binding, biotinylated peptide. inhibition, % at 33 µM. actives 0.6% (n = 430,000); in the data active = inhibition mostly above about 37%, no sharp cut-off; inactive = mostly below about 20%
BioA inh-2: Mtb BioA enzyme inhibition; shares compounds with BioA inh-1; 310 tested, under 10 active; max activity, %; purified BioA enzyme, plate reader, dose response;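 note: top concentration of the dilution series was 10 µM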
Target sequence (P9WQ81 whole entry, looked up): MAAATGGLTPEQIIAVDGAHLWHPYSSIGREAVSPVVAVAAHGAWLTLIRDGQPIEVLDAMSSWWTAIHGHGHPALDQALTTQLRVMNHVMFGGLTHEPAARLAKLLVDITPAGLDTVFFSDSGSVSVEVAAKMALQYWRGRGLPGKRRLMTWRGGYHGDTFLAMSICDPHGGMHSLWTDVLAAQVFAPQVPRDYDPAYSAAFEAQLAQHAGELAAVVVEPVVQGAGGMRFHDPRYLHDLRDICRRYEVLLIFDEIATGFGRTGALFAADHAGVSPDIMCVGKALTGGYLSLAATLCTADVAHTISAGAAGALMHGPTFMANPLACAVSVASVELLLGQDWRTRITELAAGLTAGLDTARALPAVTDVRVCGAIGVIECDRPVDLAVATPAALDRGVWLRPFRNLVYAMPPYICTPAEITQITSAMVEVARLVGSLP
HepG2 cytotox: cytotoxicity in HepG2 cells; max activity, %; AID 651898; shares compounds with BioA inh-1; 310 tested, under 10 active; plate reader
3T3 cytotox 5: kills NIH3T3 cells. activity change, negative = cytotoxicity, % at 26 µM. shares compounds with BioA inh-1. NIH3T3 cytotoxicity, plate reader. 310 tested, under 10 active
A number is an active result; i = inactive; ? = inconclusive; nt = not tested or not shown. Unless noted, the rule behind the calls is not given here.

SMILES | Mtb hypoxia inh | TcdB GH inh | BioA inh-1 | FadD28 binding | PrP 5UTR inh | SSB-PriA inh | BioA inh-2 | HepG2 cytotox | 3T3 cytotox 5
CCCCN1C(=O)c2ccc(C(=O)Nc3cccnc3)cc2C1=O | i | nt | 82 | i | i | i | i | i | i
CCCCNC(=O)CCCCn1c(=S)[nH]c2c([nH]c3ccc(OC)cc32)c1=O | i | i | nt | i | i | i | nt | nt | nt
O=C(c1ccc(Cl)s1)N1CC(c2nc(-c3cnccn3)no2)C1 | nt | nt | nt | nt | nt | i | nt | nt | nt
COc1ccc(Cn2ccc(=O)c(Cc3c(Cl)cccc3Cl)c2C)cc1 | i | nt | 43 | i | i | i | i | ? | ?
CCCCN1C(=O)c2ccc(C(=O)NCCN3C(=O)S/C(=C\c4cccnc4)C3=O)cc2C1=O | i | nt | nt | i | i | i | nt | nt | nt
CN(C)c1nc(N2CCN(c3ccccc3)CC2)c(C#N)c(=O)o1 | i | nt | nt | i | i | i | nt | nt | nt
Cc1cccc(-n2c(SCC(=O)N(C)C3CCS(=O)(=O)C3)nc3ccccc3c2=O)c1C (stereo unspecified) | i | i | 47 | i | i | i | i | i | i
CCCC(=O)Nc1cccc(NC(=O)c2ccc(C)c([N+](=O)[O-])c2)c1 | i | nt | 44 | i | i | i | i | i | i
O=[N+]([O-])c1cccc(-c2csc(Nc3ccccc3)n2)c1 | i | i | i | i | i | i | nt | nt | nt
CCC(=O)N1CC[C@@H]2[C@H]1c1cc(-c3cccc(F)c3)ccc1N(C)[C@@H]2CO | nt | nt | 90 | nt | nt | nt | i | i | i
COc1ccc(C(=O)Nc2cccnc2)cc1OC | i | nt | 57 | i | i | i | i | i | i
C[C@@H]1CN([C@@H](C)CO)C(=O)Cc2cc(NC(=O)Cn3cnnn3)ccc2O[C@H]1CN(C)Cc1ccc2c(c1)OCO2 | nt | i | 56 | nt | nt | nt | i | i | i
CCOc1ccccc1OCC(=O)Nc1cc2c(cc1C(=O)O)OCCCO2 | nt | i | i | i | i | i | nt | nt | nt
Cc1c(C=NNC(N)=O)c2ccccn2c1C(=O)c1ccncc1 | i | nt | nt | nt | nt | nt | nt | nt | nt
CC(=O)N1CC[C@@H]2[C@@H](CO)N(C)c3ccc(-c4ccccc4)cc3[C@@H]21 | nt | 17 | 42 | nt | nt | nt | i | i | i
O=C(CSc1nc(=O)n(Cc2ccncc2)c2c1CCC2)c1ccccc1 | nt | nt | nt | nt | nt | i | nt | nt | nt
COc1ccc(C(=O)Nc2ccc(Cn3ccnc3)cc2)cc1OC | i | i | 44 | i | i | i | i | i | i
COc1ccc2c3c([nH]c2c1)[C@H](CO)N(C(=O)Nc1ccccc1F)CC31CCN(C(C)=O)CC1 | nt | i | nt | nt | nt | nt | nt | nt | nt
COc1ccc(NC(=O)C2CC(=O)OC2c2ccccc2)cc1 (stereo unspecified) | i | nt | nt | i | i | i | nt | nt | nt
O=C(Nc1nc2ccccc2[nH]1)c1ccc(F)cc1 | i | i | nt | i | i | i | nt | nt | nt
CC(=O)c1ccc(N2CCN(C(=O)c3ccc(Br)cc3)CC2)c(F)c1 | nt | nt | 93 | i | i | i | i | i | i
COc1ccccc1S(=O)(=O)N1CC[C@@H]2[C@H](CO)Nc3ccc(-c4cccc(C#N)c4)cc3[C@@H]21 | nt | nt | 48 | nt | nt | nt | i | i | i
COc1ccc(NC(=O)c2ccc(S(=O)(=O)N(C)C)cc2)cc1OC | nt | nt | 43 | i | i | i | i | i | i
Cc1cc(=O)[nH]c(-n2nc(C)c(CCC(=O)O)c2C)n1 | nt | nt | nt | nt | nt | i | nt | nt | nt
Cn1nnc2cc(C(=O)Nc3cccnc3)ccc21 | nt | nt | 55 | i | i | i | i | i | i
SMILES | Mtb hypoxia inh | TcdB GH inh | BioA inh-1 | FadD28 binding | PrP 5UTR inh | SSB-PriA inh | BioA inh-2 | HepG2 cytotox | 3T3 cytotox 5
O=C(Nc1nnc(C2CCCCC2)s1)c1cccs1 | i | i | i | i | i | i | nt | nt | nt
CCCC(C(=O)c1ccccc1)n1cncn1 (stereo unspecified) | nt | nt | i | i | i | i | nt | nt | nt
O=C(NC(=S)Nc1ccc(C(F)(F)F)cc1)c1csnn1 | i | i | nt | i | i | i | nt | nt | nt
C[C@@H]1CN([C@H](C)CO)C(=O)Cc2cc(NC(=O)Cn3cnnn3)ccc2O[C@H]1CN(C)Cc1ccc2c(c1)OCO2 | nt | i | 63 | nt | nt | nt | i | i | i
CCOC(=O)c1c(C)[n+](-c2ccc(C)cc2)c(CC)c2cc(OC)c(OC)cc12 | i | i | 77 | i | nt | i | i | i | i
CN1CCN(c2ncnc3c2[nH]c2ccc(F)cc23)CC1 | i | nt | 70 | i | i | i | i | i | i
Cc1ccc(-c2csc(NC(=O)c3ccc(C)c(S(=O)(=O)N4CCOCC4)c3)n2)cc1 | nt | nt | nt | nt | nt | i | nt | nt | nt
CC(=O)c1cnc2c(-c3ccccc3)c(C(F)(F)F)nn2c1C | i | i | nt | i | i | i | nt | nt | nt
Cc1nc2nc(SCC(=O)NCCCN3CCOCC3)nn2c(C)c1Cc1ccccc1 | i | i | 47 | i | i | i | i | i | i
CC(C)n1c(N2CCN(C(=O)c3cccs3)CC2)nc2ccccc21 | i | nt | 42 | i | i | i | i | i | i
O=C(Nc1ccc(Cl)c(-c2nc3ccccc3[nH]2)c1)c1cccnc1 | i | nt | 64 | i | i | i | i | i | i
COc1cc(C(=O)N2Cc3cc4ccccc4nc3C2C)cc(OC)c1OC (stereo unspecified) | nt | i | 69 | i | nt | nt | i | i | i
O=C(NCCC(O)c1ccco1)C(=O)NCc1ccccc1Cl (stereo unspecified) | nt | nt | nt | nt | nt | i | nt | nt | nt
O=C(Nc1cccc(-c2nn[nH]n2)c1)c1ccc(Cl)s1 | i | i | i | i | i | i | nt | nt | nt
CCCc1cc(=O)oc2c3c(cc(OCC(=O)NCCCn4ccnc4)c12)OC(C)(C)CC3 | nt | 11 | 43 | i | i | i | i | i | i
COc1ccc(F)cc1S(=O)(=O)Nc1ccccc1C(=O)O | nt | nt | nt | nt | nt | i | nt | nt | nt
O=C(CSc1nc(-c2ccccc2)cs1)Nc1nccs1 | i | nt | nt | i | i | i | nt | nt | nt
CN(C)c1ccc(C(=S)Nc2ccccc2)cc1 | i | i | nt | i | i | i | nt | nt | nt
CN1c2ccc(-c3cccc(F)c3)cc2[C@H]2[C@H](CCN2C(=O)C2CCOCC2)[C@H]1CO | nt | i | 76 | nt | nt | nt | i | i | i
COc1cc(-c2nc3ccccc3nc2-c2ccc(O)c(OC)c2)ccc1O | i | i | 51 | i | i | i | i | i | i
CN1c2ccc(-c3cccc(F)c3)cc2[C@H]2[C@H](CCN2C(=O)c2ccc3c(c2)OCO3)[C@H]1CO | nt | i | 99 | nt | nt | nt | i | i | i
O=C(c1ccccc1F)N1CC[C@@H]2[C@H]1c1cc(Br)ccc1N[C@@H]2CO | nt | i | 49 | nt | nt | nt | i | i | i
Cc1ccc(S(=O)(=O)N2CC(O)CC2C(=O)OCC(=O)Nc2ccc([N+](=O)[O-])cc2C(F)(F)F)cc1C (stereo unspecified) | i | i | i | i | i | i | nt | nt | nt
